Shown are actives, neighbours in structure and some others; about 2.6% of the full set was active somewhere.
Cruzain inh noDet: cruzain (T. cruzi) inhibition without detergent; P25779; Potency, µM, without a hit: max response, negative = inhibition, actives largely listed as inhibitors; purified cruzain, Z-FR-AMC fluorescence, no detergent; 200,000 compounds, 2.3% hits; AID 1476;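 also: plate controls were enzyme without inhibitor for no effect and buffer without enzyme for full effect; nearly all actives have a fitted effect of over 40% in size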
Target sequence (P25779 123-467 limits assumed): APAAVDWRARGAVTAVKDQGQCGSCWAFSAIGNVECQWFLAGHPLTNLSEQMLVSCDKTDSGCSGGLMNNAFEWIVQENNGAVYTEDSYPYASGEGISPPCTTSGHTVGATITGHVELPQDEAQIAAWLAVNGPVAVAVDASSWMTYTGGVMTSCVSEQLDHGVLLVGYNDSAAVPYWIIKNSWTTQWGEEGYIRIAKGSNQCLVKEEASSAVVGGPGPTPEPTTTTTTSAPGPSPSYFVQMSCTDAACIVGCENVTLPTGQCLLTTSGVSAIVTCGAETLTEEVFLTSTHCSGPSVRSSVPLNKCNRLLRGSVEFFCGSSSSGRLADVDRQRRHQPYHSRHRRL
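Detergent-free condition (0.00005% Triton X-100) in acetate buffer pH 5.5 with DTT. 1.5 nM enzyme and compound were pre-mixed 15 min, then 2 uM Z-FR-AMC substrate added; reaction progress from fluorescence change between first and third reads (60 s).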
Cruzain inh Det: cruzain (T. cruzi) inhibition with detergent. 200,000 compounds, 0.43% hits. purified cruzain, Z-FR-AMC fluorescence, 0.01% Triton. P25779. Potency, µM, without a hit: max response, negative = inhibition, most hits filed as inhibitors. AID 1478;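 also: plate controls were neutral wells for no effect and buffer without enzyme for full effect; nearly all actives have a fitted effect of over 40% in size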
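Read-out: AMC fluorescence (360 nm excitation, 450 nm emission), four reads over 2 min, first-to-third difference used. Conditions: cruzain 1.5 nM, Z-FR-AMC 2 uM, pH 5.5 acetate, 5 mM DTT, 0.01% Triton X-100.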
Numbers without * were called inactive; ? = inconclusive. Calls follow the shape of the dose curve; as a rule, active = well fitted curve in the direction sought with a large enough effect; inconclusive = small, poorly fitted or top-dose-only effect, or another doubt; inactive = no such curve, though single readings can be large; an effect the other way counts as inactive or inconclusive. Potency is read from the fitted curve at half-maximal effect.

SMILES	Cruzain inh noDet	Cruzain inh Det
CCOC(=O)c1c(C)[nH]c(C(=O)COC(=O)CNC(=O)C2CCCCC2)c1C	7.94µM*	?
c1cncc(-c2nc(-c3ccc4c(c3)OCO4)cs2)c1	-7.8%	-12.4%
Nc1ccc(C2=Nc3cccc4cccc(c34)N2)cc1	3.16µM*	-19.8%
COc1ccc(-c2c(C)nn3c(N4CCN(c5cc(Cl)ccc5C)CC4)cc(C)nc23)cc1OC	-3.8%	1.5%
COc1cccc(CNC(=O)C(=O)NCC(c2ccco2)S(=O)(=O)c2cccs2)c1 (configuration not stated)	-3.9%	-2.3%
COc1cccc(/C=C(\C#N)c2nc3ccc(C)cc3[nH]2)c1	?	-2.0%
CCCOc1ccc(-c2nc(SCC(=O)c3ccc(Cl)cc3)n[nH]2)cc1	10µM*	1.3%
Cc1ccc(-n2cnc3cc(C(=O)NC4CCCCCC4)ccc32)cc1Cl	-1.0%	-0.6%
Cc1ccc(-c2nc(C)c(CCNS(=O)(=O)c3ccccc3F)s2)cc1	-9.8%	-10.4%
O=C(Cn1c(=O)c2sccc2n(CC(=O)Nc2ccc(Cl)cc2Cl)c1=O)NCCc1ccccc1	3.6%	1.1%
O=C(Cn1nc(-c2ccc(Cl)cc2)c2ccccc2c1=O)Nc1cccc(Br)c1	-8.0%	-3.5%
c1ccc(C2=Nc3ccccc3OC2)cc1	-17.9%	-3.2%
O=C(NCc1ccc2c(c1)OCO2)C1CCN(S(=O)(=O)N2CCCCC2)CC1	-1.3%	-3.2%
O=C(Nc1nc(-c2ccc3c(c2)Cc2ccccc2-3)cs1)c1ccccc1	20µM*	-0.3%
COc1cccc(-c2cc(C(=O)Nc3ccc(Br)c(C)c3)[nH]n2)c1	12.6µM*	-1.2%
CCOC(=O)c1cccc(NC(=O)CSc2ncc3c(n2)-c2ccccc2N(C)S3(=O)=O)c1	-4.7%	1.1%
C=CCOc1ccc2cccc(/C=N/NC(=O)c3cc4cc([N+](=O)[O-])ccc4s3)c2c1	6.31µM*	0.5%
Cc1cccc(C)c1Nc1oc(-c2ccccc2)nc1-c1ccccc1	-6.6%	1.8%
COc1cccc(/C=N/NC(=O)c2ccc(=O)n(C)c2)c1O	-12.2%	-3.2%
COc1cc(NS(=O)(=O)c2ccc(NC(=S)NC(=O)c3cccs3)cc2)nc(OC)n1	-2.6%	-11.4%
Cc1cc(/C=C2/C(=O)NN(c3ccccc3)C2=O)c(C)n1-c1cccc(O)c1	25.1µM*	-14.3%
CCCOc1ccc(-c2c(C(=O)N/N=C/c3ccc(OC)cc3)nnn2-c2nonc2N)cc1	?	-8.3%
CCCCSc1nnc2c(n1)[nH]c1ccccc12	25.1µM*	-0.4%
O=c1[nH]c(=O)n(CCc2ccc(F)cc2)c(O)c1C=NCc1ccc2c(c1)OCO2	?	12.6µM*
Cc1cccc(-c2nc(CSc3nncn4c3cc3sccc34)c(C)o2)c1	-2.5%	0.2%
SMILES	Cruzain inh noDet	Cruzain inh Det
N#Cc1c(NC(=S)NC(=O)c2ccccc2)sc2c1CCC2	-6.9%	-7.1%
Cc1cc(-c2nnc3n2N=C(c2ccc(-c4ccccc4)cc2)CS3)n[nH]1	25.1µM*	-10.3%
CCOc1ccc(C(=O)Nc2ccc3nc(SCC(=O)N(C)c4ccccc4)sc3c2)cc1	-13.2%	-4.9%
Cc1ccc(N2C(=O)CSC23C(=O)N(CC(=O)NC2CCCCC2)c2ccccc23)cc1C (configuration not stated)	-4.0%	-0.3%
O=C1c2ccccc2C(=O)N1c1cccc(-c2csc(Nc3ccc4c(c3)OCO4)n2)c1	5.01µM*	-0.3%
O=C(Nc1ccc(Cl)cc1)Nc1nnc(SCc2ccccc2)s1	7.94µM*	-0.7%
COc1cccc(CNC(=O)Cc2c(C)c3ccc(OC)c(C)c3oc2=O)c1	8.7%	-0.7%
Cc1cc(-c2cccs2)c2c(N)c(C(=O)c3ccc4c(c3)OCO4)sc2n1	25.1µM*	-6.5%
CC(/C=C1\SC(=S)N(CCCC(=O)Nc2ccc(C(=O)O)c(O)c2)C1=O)=C\c1ccccc1	?	28.2µM*
COc1ccc(C(=O)N/N=C(/C)c2ccc(N3CCCCC3)cc2)cc1	?	-14.8%
CCN1CCN(C(=O)c2ccc3c(=O)n(CCC4=CCCCC4)c(=O)[nH]c3c2)CC1	10.2%	-0.2%
COc1cc(-c2ccc(N=C=O)c(OC)c2)ccc1N=C=O	31.6µM*	-3.6%
O=C(NCc1ccccc1Cl)c1ccc2c(c1)N(Cc1ccccc1)C(=O)c1ccccc1S2	-14.1%	0.4%
COc1ccccc1C(=O)NC(=Nc1nc2ccccc2o1)NC(=O)c1ccccc1OC	?	4.2%
CCc1nc2ccc(C(=O)NCCc3ccc(OC)c(OC)c3)cc2nc1CC	23.1%	0.7%
CSc1ccc(CCNC(=O)c2ccc3c(c2)c(C)c(C)n3Cc2ccc(F)cc2)cc1	15.8µM*	1.7%
CCc1ccc(NC(=O)Cc2c(C(=O)O)c(C)cn2C)cc1	-15.9%	1.6%
Cc1ccc(C)c(N2CCN(C(=O)CS(=O)(=O)c3cccc4nsnc34)CC2)c1	?	0.6%
CC1=NN(c2nc(-c3ccccc3)cs2)C(=O)C1	-18.0%	-10.2%
